Structures are written as SMILES. The whole screen tested about 350,000 compounds, of which about 31,000 (8.9%) were called active. A call without a number means that no potency is given here. Not shown: some 15% with an inconclusive outcome. For the sample, actives were picked, then their nearest neighbours and some compounds at random. A number with no mark means an inactive call. The call rests on the fitted dose curve; in most records, active means well fitted inhibition curve with a large enough effect; inconclusive means small, poorly fitted or top-dose-only effect; inactive means no such curve, though single readings can be large or run the other way.

These results are taken from PubChem BioAssay AID504332 (National Center for Advancing Translational Sciences (NCATS), 2011).
Potency means the concentration at half of the fitted maximal effect.

In the assay the target is Histone-lysine N-methyltransferase EHMT2 (Homo sapiens) (UniProt Q96KQ7). The experiment in a line: qHTS Assay for Inhibitors of Histone Lysine Methyltransferase G9a. Further: nearly all actives have a fitted effect of over 75% in size. The settings on record: G9a H3K9 monomethylation, AlphaScreen, 2 h; series mostly up to 59 µM. The method in brief: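 Enzyme 20 nM + cpd, 15 min RT; add b-H3K9 pep 500 nM / SAM 20 uM; 2 h RT; anti-H3K9me1 Ab 0.5 ug/mL + SA donor / anti-rabbit acceptor beads 20 ug/mL each, 10 min; AlphaScreen read.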
Sequence of Histone-lysine N-methyltransferase EHMT2 (Homo sapiens) (Q96KQ7 913-1193 limits assumed): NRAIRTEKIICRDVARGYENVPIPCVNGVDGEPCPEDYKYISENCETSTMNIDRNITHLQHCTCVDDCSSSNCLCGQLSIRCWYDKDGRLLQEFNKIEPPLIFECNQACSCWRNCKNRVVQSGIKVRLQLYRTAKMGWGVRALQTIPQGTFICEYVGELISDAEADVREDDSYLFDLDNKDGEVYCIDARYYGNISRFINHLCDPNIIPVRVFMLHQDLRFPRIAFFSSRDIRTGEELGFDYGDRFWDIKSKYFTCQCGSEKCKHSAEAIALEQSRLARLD
(Quantitative high-throughput screening tests each substance at several concentrations.)
As for `COc1cccc(N=C2SC(C(=O)Nc3cccc(Cl)c3)CC(=O)N2C)c1` (centres undefined), the Potency entry was “inactive”. The same measure, in the same setting: the result for `O=C(Oc1ccc(F)cc1)N1CCOCC1` reads “inactive”; that for `Cc1cccc2c1-c1sc(C(=O)Nc3ccc(F)cc3F)cc1CO2`, “inactive”. As for `COc1cc(C(=O)NCC(=O)NCCSc2ccc(Br)cc2)cc(OC)c1OC`, the activity, negative = inhibition was 10% [at 0.501 µM]. `CCOC(=O)N1CCN(C(=O)C2CCN(S(=O)(=O)c3cc(Cl)ccc3OCC)CC2)CC1`: the Potency result was “inactive”. On the same count and under the same terms, in the case of `CCCOc1ccc(C2c3c(-c4ccccc4O)n[nH]c3C(=O)N2Cc2cccnc2)cc1` (centres undefined) it was “inactive”; in that of `COc1ccc(CCNC(=O)c2c3c(nc4ccccc24)C(=O)N(C2CCCCC2)C3)cc1OC`, “inactive”; in that of `Cc1ccccc1CSc1nc2c([nH]c3ccccc32)c(=O)n1C`, “inactive”.

As to `COc1ccc(CN(C)C(=O)c2cc(-c3ccc(C)cc3C)nc3ccccc23)c(OC)c1OC`, the activity, negative = inhibition is -28.5% [at 102 µM].

For the compound `Brc1ccc(C2=NCCC(c3ccccc3)O2)cc1` (centres undefined), the Potency result was “inactive”. Same read-out and setting: in the case of `Cc1cccc(S(=O)(=O)N2CN(CC3CCCO3)c3nc4ccccc4nc32)c1` (centres undefined) it was 50.1 µM (active); in that of `Cc1ccc2nc(NC(=O)C3CSC4(C)CCC(=O)N34)sc2c1` (centres undefined), 39.8 µM (active); in that of `O=C(CSc1ccc(-c2ccc(F)cc2)nn1)Nc1ccc2c(c1)OCCO2`, “inactive”. The same measure, in the same setting: in the case of `O=C(Nc1nc(-c2ccc(-c3ccccc3)cc2)cs1)c1cnccn1` it was “inactive”. As for `CCS(=O)(=O)N1CCC(n2c(C)nc3cccnc32)CC1`, the Potency result is “inactive”.

As for `CC(CNC(=O)c1nnc(Cc2cccc(F)c2)o1)c1ccccc1` (centres undefined), the Potency entry was “inactive”. On to `N#Cc1ccccc1-n1c(N)c(C(=O)N2CCCC2)sc1=S`, for which the activity, negative = inhibition was 19.8% [at 0.501 µM].

For the compound `Cc1ccc(Cl)cc1NC(=O)CCS(=O)(=O)c1ccc(Br)s1`, the Potency entry was “inactive”.

On to `C=CCNc1nnc(SCC(=O)N2CCCCC2)c2ccccc12`, for which the Potency is 50.1 µM (active). Still for that read-out and setting: the result for `COc1ccccc1/C=C/C(=O)NC(=S)N1CCOCC1` reads “inactive”; that for `COC(=O)c1c(C)oc2ccc(N(C(=O)Oc3ccccc3)S(=O)(=O)c3ccccc3)cc12`, “inactive”. The same measure, in the same setting: in the case of `CCCC1OC23CCCCC2C(C#N)(C#N)C1(C#N)C(=N)O3` (centres undefined) it was 17.8 µM (active). For `N#Cc1nc(/C=C/c2ccc(F)cc2)oc1NC1CCCCC1`, the Potency result was “inactive”. Same read-out and setting: the result for `Cc1nn(CC(=O)O)c(=O)c2cc3cc(F)ccc3n12` reads “inactive”. On the same count and under the same terms, in the case of `S=c1[nH]nc(-c2ccncc2)n1/N=C/c1ccccc1Cl` it was 1.41 µM (active); in that of `CCCC1=Nc2cc(C(=O)NCCN3CCCC3)ccc2Sc2ccccc21`, 79.4 µM (active).

Regarding `Cc1ccc(N2CC(c3nnc(Cc4ccccc4Cl)o3)CC2=O)cc1` (centres undefined), the Potency entry is “inactive”. On the same count and under the same terms, the result for `CC(C)c1ccc(OCC(=O)N(Cc2ccc(N(C)C)cc2)C2CCS(=O)(=O)C2)cc1` (centres undefined) reads 12.6 µM (active).

Regarding `COc1ccccc1C(=O)CSc1cccc[n+]1[O-]`, the Potency result is “inactive”. The same measure, in the same setting: the result for `Cc1ccc(CN2C(=O)SC(Nc3ccccc3)C2=O)cc1` (centres undefined) reads “inactive”; that for `C/C(=N\Nc1cccc(C(=O)O)c1)c1ccc2c(c1)Nc1ccccc1S2`, 3.16 µM (active). As to `CCOc1cc(C2C(C(=O)c3ccco3)=C(O)C(=O)N2Cc2ccccc2)ccc1O` (centres undefined), the Potency is 44.7 µM (active). In the case of `COc1ccccc1-c1cc2nc(C)c(CCC(=O)NC3CCCCC3)c(C)n2n1`, the Potency entry was “inactive”. Consider `COc1ccc(NC(=O)C(C)N2c3cccc4cccc(c34)S2(=O)=O)c(OC)c1` (centres undefined), for which the Potency result was “inactive”.

Regarding `NS(=O)(=O)c1ccc(CCNC(=O)CCCCCn2c(=O)[nH]c3ccccc3c2=O)cc1`, the Potency entry is “inactive”. Take `CCN(CC)c1ccc([N+](=O)[O-])cc1C(=O)O`: the Potency was 50.1 µM (active). On the same count and under the same terms, in the case of `COC(=O)N/N=C/c1c[n+]([O-])c2ccccc2[n+]1[O-]` it was “inactive”. Consider `CCOc1cc2[nH]c(=O)n(Cc3ccc(C(=O)NCCN(CC)CC)cc3)c(=O)c2cc1OCC`, for which the Potency result is “inactive”.

`O=C(CSc1nccn1-c1ccc(F)cc1)Nc1cccc2ccccc12`: the Potency is 14.1 µM (active).

Consider `Cc1ccc(C(=O)CNc2ccc(F)cc2)cc1`, for which the Potency entry was “inactive”. The same measure, in the same setting: the result for `Cc1cccc(NC(=O)C2CCCN2S(=O)(=O)c2cccc3nsnc23)c1C` (centres undefined) reads “inactive”. In the case of `COc1ccc(NS(=O)(=O)c2ccc(NC(C)=O)cc2)cc1OC`, the Potency result was “inactive”. Regarding `CCN(CC)CCNC(=O)Cn1ncc2c3ccccc3n(Cc3ccccc3C)c2c1=O`, the Potency entry was “inactive”. Still for that read-out and setting: in the case of `CCS(=O)(=O)C1=NSC2=NC(=O)/C(=C\c3cc(C)n(-c4cccc(OC)c4)c3C)C(=N)N21` it was “inactive”; in that of `O=C(O)CN1c2cccc3cccc(c23)S1(=O)=O`, 44.7 µM (active); in that of `CCCSc1ncc(Cl)c(C(=O)Nc2sc3c(c2C(=O)NCCOC)CCCC3)n1`, “inactive”.

Consider `O=C(N/N=C/c1ccc(O)c2ccccc12)c1cccnc1`, for which the activity, negative = inhibition was 17.3% [at 102 µM]. Regarding `CC(C(=O)Nc1ccc(S(=O)(=O)N2CCCC2)cc1)N(C)Cc1ccc(F)cc1` (centres undefined), the activity, negative = inhibition was 2.24% [at 2.33 µM]. In the case of `CCCOc1ccc(C(=O)NCCc2ccccc2)cc1`, the Potency entry is “inactive”. In the case of `COc1ccccc1C1/C(=C(/O)c2ccc(OC(C)C)cc2)C(=O)C(=O)N1c1cc(C)on1` (centres undefined), the Potency is 1.26 µM (active). The same measure, in the same setting: the result for `Cc1cccc(S(=O)(=O)c2cn(Cc3ccccc3)c3cc(N4CCOCC4)c(F)cc3c2=O)c1` reads “inactive”. On the same count and under the same terms, the result for `COc1cccc(CNC(=O)CSc2c3c(nc4cc(Cl)ccc24)CCCC3)c1` reads “inactive”.

Take `COc1cc(C(c2c(NC(=O)c3ccco3)sc(C)c2C)N2CCOCC2)cc(OC)c1OC` (centres undefined): the Potency was 50.1 µM (active).

Turning to `CCCc1[nH]nc2c1C(c1ccc(Br)s1)C(C#N)=C(N)O2` (centres undefined), the Potency is 50.1 µM (active). The same measure, in the same setting: the result for `O=C(CN1C(=O)c2cccnc2Oc2ccc(Cl)cc21)NCCc1ccccc1` reads “inactive”; that for `COc1ccc(-c2nn(CC(=O)NC3CCCC3)c3c2cnc2ccc(F)cc23)cc1`, “inactive”; that for `O=C(CCCCn1c(=O)c2ccccc2n(CC(=O)Nc2cccc(C(F)(F)F)c2)c1=O)NCc1ccc2c(c1)OCO2`, “inactive”.

Turning to `COc1ccc(OCC(=O)NCCS(=O)(=O)N2CCN(c3ccc(F)cc3)CC2)cc1`, the Potency entry was “inactive”. Take `COc1ccc(CCNC(=O)c2ccc(CSCc3ccc(C)cc3)o2)cc1OC`: the Potency result was “inactive”. As to `Cc1ccc(-n2ncc3c(NCCCn4ccnc4)ncnc32)cc1Cl`, the Potency result was “inactive”. Take `COCCn1c(C)cc(C(=O)CSc2nnc(C3CC3)n2C2CC2)c1C`: the activity, negative = inhibition was -12.5% [at 12.7 µM].

In the case of `COc1cc(C(=S)NCc2ccccc2)cc(Br)c1O`, the Potency was 2.51 µM (active). Turning to `CCOC(=O)CSc1nnc(-c2ccco2)n1C`, the activity, negative = inhibition is -7.88% [at 102 µM]. Take `Cc1c(C)n(Cc2ccc(Cl)cc2)c2ccc(C(=O)NCCCN3CCOCC3)cc12`: the Potency was 44.7 µM (active). Consider `CN(C)C1=NC[C@H](Cc2ccccc2)N1CCc1ccc(F)cc1`, for which the activity, negative = inhibition was 16.6% [at 2.33 µM]. Turning to `CCC(=O)N1CCc2cc(S(=O)(=O)NC(C(=O)NCCc3ccc(C)cc3)C(C)C)ccc21` (centres undefined), the Potency result is “inactive”. In the case of `COC(=O)c1sc2ncccc2c1OCc1ccc(Cl)cc1Cl`, the Potency entry was “inactive”. Still for that read-out and setting: the result for `C/C(=N\NC(=S)NC1CCCCC1)c1ccc(C)o1` reads 50.1 µM (active). For the compound `Cc1ccc2nc(/C(C#N)=C/c3ccc(-c4ccc(C(=O)OC(C)C)cc4)o3)[nH]c2c1`, the Potency entry is “inactive”. `O=C(CCS(=O)(=O)c1ccc2c(c1)NC(=O)CO2)Nc1cccc(C(F)(F)F)c1`: the Potency entry was “inactive”. Same read-out and setting: in the case of `O=C(O)Cc1sc(-c2ccccc2)nc1-c1cccs1` it was “inactive”. Same read-out and setting: in the case of `O=C(COC(=O)CCc1ccc(S(=O)(=O)N2CCOCC2)cc1)Nc1cccc(Cl)c1` it was “inactive”. Same read-out and setting: the result for `O=C(NCCS(=O)(=O)NCc1ccc(Cl)cc1)c1ccccc1` reads “inactive”; that for `O=C(CCS(=O)(=O)c1ccc2c(c1)NC(=O)CS2)NCc1ccccc1Cl`, “inactive”; that for `S=C(Nc1ccc(Br)cc1Cl)NC1CCN(Cc2ccccc2)CC1`, “inactive”. On to `COc1cccc(CNC(=O)C(=O)NCCC2CCCCN2S(=O)(=O)c2ccc(C)cc2)c1` (centres undefined), for which the activity, negative = inhibition was 0.971% [at 0.501 µM]. `COc1ccccc1NC(=O)c1sc2nc(C)c(C(=O)Nc3ccc(Cl)cc3)c(-c3ccc(Br)cc3)c2c1N`: the Potency result is “inactive”. The same measure, in the same setting: the result for `CC(C)(C)c1cc(P(=O)(c2ccccc2)c2ccccc2)ccc1O` reads “inactive”. Regarding `O=C(c1cc2cc(F)ccc2[nH]1)N1CCN(c2ccc(F)cc2)CC1`, the activity, negative = inhibition is -8.91% [at 102 µM].

Turning to `COc1cc(-c2nnn(CC(=O)NCc3ccccc3)n2)cc(OC)c1OC`, the Potency result is “inactive”. Regarding `CCOC(=O)c1cccc(NC(=O)Cn2cnc3nc4c(cc3c2=O)CCCC4)c1`, the Potency result is “inactive”. The same measure, in the same setting: in the case of `CCOc1cc(/C=C(\C#N)C(=O)Nc2ccccc2C)ccc1OCc1cc(=O)n2nc(CC)sc2n1` it was “inactive”. Same read-out and setting: in the case of `COc1ccc(/C(O)=C2/C(=O)C(=O)N(CCCN(C)C)C2c2ccccc2)cc1OC` (centres undefined) it was “inactive”; in that of `CS(=O)(=O)c1ccc2nc(NC(=O)C3CCCCC3)sc2c1`, “inactive”; in that of `O=C(NC1CC(=O)N(c2ccc(F)cc2)C1)C1CCCCC1` (centres undefined), “inactive”. Consider `COc1cc2cc(CN(CCN3CCCC3)C(=O)Nc3ccccc3Cl)c(=O)[nH]c2cc1OC`, for which the Potency is 50.1 µM (active). Still for that read-out and setting: in the case of `CCOc1ccc(NC(=O)C2CCN(S(=O)(=O)c3cc(-c4noc(C)n4)ccc3C)CC2)cc1` it was “inactive”; in that of `O=C(NCc1cn2ccsc2n1)Nc1ccc(Cl)cc1`, “inactive”; in that of `Cc1ccc(S(=O)(=O)N2CCCCC2)cc1NC(=O)c1cccnc1`, “inactive”. On to `COc1cc(OC)c(NC(=O)c2cc(S(=O)(=O)N3CCCC3)cn2C)cc1Cl`, for which the Potency entry was “inactive”.

On to `CCOC(=O)C(=O)C1C(=O)Nc2ccccc21` (centres undefined), for which the activity, negative = inhibition is -47.2% [at 2.33 µM].

As for `O=C(c1ccc(F)c(S(=O)(=O)N2CCOCC2)c1)N(CCc1ccccc1)Cc1ccccc1`, the activity, negative = inhibition was -4.88% [at 102 µM]. `CCC(=O)Nc1cccc(-c2nc3cc(C)ccc3o2)c1`: the Potency entry is “inactive”. For the compound `CC(=O)Nc1ccc(SC[C@H](Cc2ccccc2)N2CC[C@@H](C)CCC2=O)cc1`, the activity, negative = inhibition is -3.36% [at 0.501 µM].
